Results: the supplement of paper PMC4466140

molecular target: ScBbc1; test: SPOT peptide array binding signal intensity (averaged, normalized) (arbitrary units (background-subtracted, floor 0; scale differs between SH3 domains)); higher = stronger binding of the SH3 domain to the peptide
Method in brief: (§1)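 Spot intensities were captured after detection with anti-GST antibody, an HRP-linked anti-mouse secondary and luminol, and quantified with Genespotter. The probes were GST-fused SH3 domains from four yeast species, produced in E. coli BL21(DE3), purified on glutathione Sepharose and incubated at 10 μg/ml overnight at 4°C on cellulose-bound synthetic 15-mer peptides with cysteines replaced by serines. Binding signal is the normalized, background-subtracted spot intensity averaged over replicates, and its arbitrary units differ between domains.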

Binder	SPOT peptide array binding signal intensity
FSRRQSMDIPSKNRN	34

molecular target: ScBem1-D1; test: as above
Method in brief: as §1

Binder	SPOT peptide array binding signal intensity
FSRRQSMDIPSKNRN	88.5

molecular target: ScBzz1-D1; test: as above
Method in brief: as §1

Binder	SPOT peptide array binding signal intensity
FSRRQSMDIPSKNRN	48

molecular target: ScBzz1-D2; test: as above
Method in brief: as §1

Binder	SPOT peptide array binding signal intensity
FSRRQSMDIPSKNRN	102

molecular target: ScCyk3; test: as above
Method in brief: as §1

Binder	SPOT peptide array binding signal intensity
FSRRQSMDIPSKNRN	8.5

molecular target: ScFus1; test: as above
Method in brief: as §1

Binder	SPOT peptide array binding signal intensity
FSRRQSMDIPSKNRN	405

molecular target: ScHof1; test: as above
Method in brief: as §1

Binder	SPOT peptide array binding signal intensity
FSRRQSMDIPSKNRN	2

molecular target: ScHse1; test: as above
Method in brief: as §1

Binder	SPOT peptide array binding signal intensity
FSRRQSMDIPSKNRN	566

molecular target: ScLsb1; test: as above
Method in brief: as §1

Binder	SPOT peptide array binding signal intensity
FSRRQSMDIPSKNRN	56.8

molecular target: ScLsb2; test: as above
Method in brief: as §1

Binder	SPOT peptide array binding signal intensity
FSRRQSMDIPSKNRN	1

molecular target: ScLsb3; test: as above
Method in brief: as §1

Binder	SPOT peptide array binding signal intensity
FSRRQSMDIPSKNRN	350

molecular target: ScLsb4; test: as above
Method in brief: as §1

Binder	SPOT peptide array binding signal intensity
FSRRQSMDIPSKNRN	126

molecular target: ScMyo3; test: as above
Method in brief: as §1

Binder	SPOT peptide array binding signal intensity
FSRRQSMDIPSKNRN	41.5

molecular target: ScMyo5; test: as above
Method in brief: as §1

Binder	SPOT peptide array binding signal intensity
FSRRQSMDIPSKNRN	13

molecular target: ScNbp2; test: as above
Method in brief: as §1

Binder	SPOT peptide array binding signal intensity
FSRRQSMDIPSKNRN	846

molecular target: ScPex13; test: as above
Method in brief: as §1

Binder	SPOT peptide array binding signal intensity
FSRRQSMDIPSKNRN	586

molecular target: ScRvs167; test: as above
Method in brief: as §1

Binder	SPOT peptide array binding signal intensity
FSRRQSMDIPSKNRN	70.5

molecular target: ScSho1; test: as above
Method in brief: as §1

Binder	SPOT peptide array binding signal intensity
FSRRQSMDIPSKNRN	458

molecular target: ScSla1-D1-D2; test: as above
Method in brief: as §1

Binder	SPOT peptide array binding signal intensity
FSRRQSMDIPSKNRN	1260

molecular target: ScSla1-D3; test: as above
Method in brief: as §1

Binder	SPOT peptide array binding signal intensity
FSRRQSMDIPSKNRN	851

molecular target: SpAbp1-D1; test: as above
Method in brief: as §1

Binder	SPOT peptide array binding signal intensity
FSRRQSMDIPSKNRN	118

molecular target: SpBbc1; test: as above
Method in brief: as §1

Binder	SPOT peptide array binding signal intensity
FSRRQSMDIPSKNRN	17

molecular target: SpBzz1-D1; test: as above
Method in brief: as §1

Binder	SPOT peptide array binding signal intensity
FSRRQSMDIPSKNRN	573

molecular target: SpBzz1-D2; test: as above
Method in brief: as §1

Binder	SPOT peptide array binding signal intensity
FSRRQSMDIPSKNRN	16.8

molecular target: SpCyk3; test: as above
Method in brief: as §1

Binder	SPOT peptide array binding signal intensity
FSRRQSMDIPSKNRN	4

molecular target: SpHof1; test: as above
Method in brief: as §1

Binder	SPOT peptide array binding signal intensity
FSRRQSMDIPSKNRN	43.8

molecular target: SpHof1-2; test: as above
Method in brief: as §1

Binder	SPOT peptide array binding signal intensity
FSRRQSMDIPSKNRN	98

molecular target: SpHof1-3; test: as above
Method in brief: as §1

Binder	SPOT peptide array binding signal intensity
FSRRQSMDIPSKNRN	193

molecular target: SpHse1; test: as above
Method in brief: as §1

Binder	SPOT peptide array binding signal intensity
FSRRQSMDIPSKNRN	784

molecular target: SpLsb1; test: as above
Method in brief: as §1

Binder	SPOT peptide array binding signal intensity
FSRRQSMDIPSKNRN	15

molecular target: SpLsb4; test: as above
Method in brief: as §1

Binder	SPOT peptide array binding signal intensity
FSRRQSMDIPSKNRN	290

molecular target: SpMyo1; test: as above
Method in brief: as §1

Binder	SPOT peptide array binding signal intensity
FSRRQSMDIPSKNRN	32.5

molecular target: SpNbp2; test: as above
Method in brief: as §1

Binder	SPOT peptide array binding signal intensity
FSRRQSMDIPSKNRN	400

molecular target: SpPex13; test: as above
Method in brief: as §1

Binder	SPOT peptide array binding signal intensity
FSRRQSMDIPSKNRN	157

molecular target: SpRvs167; test: as above
Method in brief: as §1

Binder	SPOT peptide array binding signal intensity
FSRRQSMDIPSKNRN	34.5

molecular target: SpSla1-D1-D2; test: as above
Method in brief: as §1

Binder	SPOT peptide array binding signal intensity
FSRRQSMDIPSKNRN	30.5

molecular target: SpSla1-D3; test: as above
Method in brief: as §1

Binder	SPOT peptide array binding signal intensity
FSRRQSMDIPSKNRN	279
